# Compound activity (PubChem)
# A selection: hits, their analogues and other compounds. The true share with any hit is near 3.6%.
# AmpC detergent – qHTS Inhibitors of AmpC Beta-Lactamase (assay with detergent) | AmpC hydrolysis of nitrocefin, absorbance 480 nm, 0.01% Triton | Potency, µM (titrated, usually from 114 µM), inactives show at the top dose activity change, negative = inhibition, most hits filed as inhibitors | 0.041% of 370,000 active | AID 485294, 2010;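 also: 0% = no-compound wells and -100% = no-enzyme wells; nearly all actives have a fitted effect of over 25% in size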
# Target sequence (P00811 whole entry, looked up): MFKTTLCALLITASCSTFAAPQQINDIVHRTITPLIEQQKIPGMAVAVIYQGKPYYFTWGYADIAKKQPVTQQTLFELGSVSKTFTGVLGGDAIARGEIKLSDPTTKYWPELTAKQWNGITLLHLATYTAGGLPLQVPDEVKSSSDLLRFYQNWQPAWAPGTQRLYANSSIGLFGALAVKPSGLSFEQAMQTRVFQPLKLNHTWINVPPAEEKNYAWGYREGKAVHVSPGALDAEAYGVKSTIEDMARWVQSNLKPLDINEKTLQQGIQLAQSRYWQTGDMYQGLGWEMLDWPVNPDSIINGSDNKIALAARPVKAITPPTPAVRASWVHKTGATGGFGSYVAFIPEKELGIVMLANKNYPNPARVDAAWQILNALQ
#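 20 mM phosphate pH 7.0 + 0.01% (detergent screen) or 0.0001% Triton X-100; 5.3 nM AmpC reagent; cpd preinc 15 min RT; nitrocefin (800 uM stock) to start; A480 q20 s × 4 min; Activity was normalised to no-enzyme and no-compound control wells.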
# AmpC inh no detg – qHTS Inhibitors of AmpC Beta-Lactamase (assay without detergent); AmpC nitrocefin hydrolysis, absorbance 480 nm, 0.0001% Triton; Potency, µM (doses to about 57.1 µM), for inactives: at the top dose activity change, negative = inhibition, most hits filed as inhibitors; 0.52% of 330,000 active; AID 485341, 2010;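 also: plate controls were no compound for no effect and no enzyme for full effect; nearly all actives have a fitted effect of over 20% in size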
#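 AmpC (5.3 nM in the dispensed reagent) in 20 mM phosphate pH 7.0 with 0.01% (detergent screen) or 0.0001% Triton X-100 was preincubated with compounds for 15 min at room temperature. Nitrocefin was then added from an 800 uM solution, and hydrolysis was followed at 480 nm.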
# Giardia FBPA inh – qHTS Assay for Inhibitors of Fructose-1,6-bisphosphate Aldolase from Giardia Lamblia; 0.71% of 290,000 active; Potency, µM (highest dose often 59.6 µM), without a hit: top-dose activity, negative = inhibition, most hits filed as inhibitors; purified Giardia FBPA; A8B2U2; also: nearly all actives have a fitted effect of over 55% in size
#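 40 nM FBPA preincubated 10 min at RT with compound (up to 57.5 uM final), then substrate plus GAPDH/TPI/NAD/arsenate coupling and diaphorase/resazurin added. Fluorescence read after 20 min at RT, 525/598 nm.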
# Sm TGR block – qHTS Assay for the Inhibitors of Schistosoma Mansoni Peroxiredoxins; Schistosoma mansoni thioredoxin glutathione reductase (TGR), Q962Y6; purified TGR, DTNB reduction, TNB absorbance 405 nm; Potency, µM (titrated, usually from 114 µM), for the others: at the top dose activity change, negative = inhibition, most hits filed as inhibitors; 3% of 360,000 active; AID 485364, 2010; also: nearly all actives have a fitted effect of over 60% in size
#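 Kinetic colorimetric format: TGR-catalysed, NADPH-driven DTNB reduction monitored via TNB absorbance. Enzyme dispensed at 20 nM; compound exposure 15 min at room temperature before reaction start.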
# The depositor's hits bear a star; ? = inconclusive; . = no result given; [ ] = remark or other dose. Calls follow the shape of the dose curve; as a rule, active = well fitted curve in the direction sought with a large enough effect; inconclusive = small, poorly fitted or top-dose-only effect, or another doubt; inactive = no such curve, though single readings can be large; an effect the other way counts as inactive or inconclusive. Unless noted, % is scaled to controls: 0 for no effect and ±100 for the full control effect; potency is read from the fitted curve at half-maximal effect.
SMILES,AmpC detergent,AmpC inh no detg,Giardia FBPA inh,Sm TGR block
CCSc1ccc2nnc(-c3ccc(F)cc3)n2n1,2.5%,0.398µM*,0.8%,2.3%
CN1c2ccccc2C(C)(C)C12C=Nc1c(ccc3ccccc13)O2 (stereo unspecified),?,25.1µM*,11.2µM*,20µM*
O=[N+]([O-])c1ccc(N2CCNCC2)cc1NCc1ccco1,-10.5%,17.8µM*,2.9%,-6.5%
CCOC(=O)C1=C(C)OC(N)=C(C#N)C1c1cc2ccccc2nc1N1CCCCC1 (stereo unspecified),-12.5%,1.2%,?,-0.9%
CCN(C(=O)c1cn(C)c(=O)c2ccccc12)c1ccccc1F,13.8%,13.5%,3.6%,23.6%
Cc1cc(OCC(=O)Nc2ccc(C(=O)OC3CCCCC3)cc2)cc(C)c1Cl,-3.9%,.,.,0.4%
Cc1cc(C(=O)N/N=C/c2ccc(Br)o2)n[nH]1,-12.5%,-8.7%,-3.1%,-33.1%
CC(=O)C1CCC2C3CCC4=CC(=O)CC[C@]4(C)[C@@]3(F)C(O)C[C@]12C (stereo partly specified),-9.6%,51.8%,1.5%,4.2%
CCOC(=O)COc1cccc2c(=O)n(CC(=O)N3CCCCC3)ccc12,9.5%,1.3%,0.2%,8.3%
O=C(O)c1cccc(N2C(=O)c3cc([N+](=O)[O-])cc4cc([N+](=O)[O-])cc(c34)C2=O)c1,-17.5%,-32.4%,?,2µM*
O=C(CCl)Nc1cc(S(=O)(=O)N2CCCCCC2)ccc1Cl,-3.7%,-5.4%,-0.3%,15.8µM*
COc1ccc(CCn2c(N)c(C(=O)NCc3ccco3)c3nc4ccccc4nc32)cc1OC,-7.4%,135.8%,?,15.8µM*
COC(=O)N1C(=O)[C@@](c2ccccc2)(C(C)C)N1C(=O)OC,-22.8%,4.9%,-2.6%,35.5µM*
CC(=O)O[C@@H]1CC[C@@]2(C)[C@H](C1)[C@H](OC(C)=O)C[C@@H]1[C@@H]2C[C@H]2[C@@H]3CN4C[C@H](C)CC[C@H]4[C@H](C)[C@H]3CC[C@@]12O,.,.,2.4%,.
O=C(CN1CCOCC1)c1ccc(Br)cc1,-4.3%,-13.4%,-16.7%,35.5µM*
CCNc1ncc2nc(C)c(=O)n(Cc3ccc(F)cc3)c2n1,.,.,5.2%,.
O=C(Nc1ccncc1)Nc1ccc(Br)cc1Cl,?,7.94µM*,5.0%,-0.6%
Cc1ccc(OCC(=O)Nc2ccc(NC(=O)c3ccccc3)c(C)c2)cc1,?,-16.5%,.,-3.4%
COC(=O)c1ccc(NC(=S)Nc2ccccc2)cc1,5.4%,-12.7%,-9.0%,31.6µM*
CCOc1ccc(C2C(C(=O)Nc3ccc(C)cc3C)=C(C)Nc3c(C(=O)Nc4ccc(C)cc4)cnn32)cc1OC (stereo unspecified),5.9%,.,.,4.8%
C=C(C)CNC(=S)N/N=C(\C)c1cccc(NC(C)=O)c1,-3.3%,-46.8%,?,-20.7%
CCOC(=O)N/N=C1/C[C@@H](O)[C@@H](O)[C@@H]2[C@@H]3C(=O)N(Cc4ccccc4)C(=O)[C@H]3CC[C@@H]12,.,.,-0.6%[12.9 µM],.
CCOC(=O)C(NC(=O)C(Cc1ccc(N(CCCl)CCCl)cc1)NC(C)=O)C(C)C (stereo unspecified),-12.2%,90.1%,-8.8%,.
C=CCNC(=O)Nc1ccc(Br)cc1Cl,-7.3%,-13.6%,3.4%,7.1%
CN(C)S(=O)(=O)c1cccc(C(=O)C2=C3SC=C(c4ccccc4)N3CC2)c1,?,-14.5%,5.3%,4.47µM*
Cc1ccc(-c2nc3ccccc3nc2NN)cc1,-0.5%,-18.1%,-8.5%,-0.3%
